These results are taken from PubChem BioAssay AID1508600 (Functional Genomics Laboratory (NCATS/FGL), 2020).

The campaign covered roughly 53,000 sequences. About 3,700 (7%) were called active. This is one part of a sample in which actives are shown more often than they occur.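 How the source made its calls: active means gene knockdowns whose robust z-score for IL-1 alpha signal is at least 2 or at most -2, so actives lie on both sides; inactive means the rest.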

This experiment in a line: Components of the Cytosolic LPS Sensing Pathway: Gene Identification via Genome-wide siRNA Screen.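 Further: robust z of the log signal after scaling to non-targeting control siRNA wells of the plate.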 The following applies: RAW264.7 macrophages, IL-1a HTRF, actives lie on both sides, screened at 100 nM (by protocol), cells primed 5 h with Pam3CSK4 first. In outline:
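Using IL-1a HTRF as read-out, the screen measured release from RAW264.7 cells after 48h siRNA knockdown (100 nM), 5 h Pam3CSK4 priming and 24 h cytosolic LipidA. Values were expressed relative to negative-control wells as robust z-scores.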
A general note: TR-FRET usually uses a lanthanide donor and a delayed reading to cut background.
Regarding GCGAGAGAUUCUUUCCCUGTT against Traf6, the z-score is -1.24 (inactive).
Regarding GGAUCCUCUCAUUAAGAAATT against Gabra1, the z-score was -1.15 (inactive).
The same measure for CGAACAAGCCAUGUUUACATT against Gvin1: 0.811 (inactive); for GGGACUCAGAAUCCACACUTT against Olfr1046: 1.91 (inactive).
The figure for GGCCAACUUUUUUCACCCATT against Git1 is -2.19 (active); for GCCUUCUGAUAACCUACUATT against Mefv it is -1.87 (inactive); for GCAUGAGGAAAAAUCUUCATT against Neurod4 it is -0.158 (inactive).
Turning to GGGCUGUGAUAUGCAACUCTT against Teddm2, the z-score was -0.988 (inactive).
The same measure for GAAUUACACACAGGCCUGATT against Olfr1048: 0.306 (inactive); for CCAAGUUUUAGCACCUAAATT against Dcp1a: 0.769 (inactive).
The same measure for GGAUUUCGAGAAAAUCAACTT against Kctd4: -0.225 (inactive).
The figure for GCCUUACUGGGUUACUUGUTT against Cdkn2d is 3.22 (active); for GGAAUUAAACCAUUUCAGUTT against Zbtb44 it is 1.28 (inactive).
As to GGUGAUAGUACUGUCAGCCTT against Olfr1225, the z-score is -0.517 (inactive).
As to GCUGUUAAACGAAAUGUACTT against Esx1, the z-score is -0.298 (inactive).
The same measure for GCUGAAUCACUACCAGUCATT against Zfp462: 1.27 (inactive); for GGAUUUUACAUUUCUACACTT against Tmprss15: 2.14 (active).
As to GGCUUCCAAGCCUAAAGCUTT against H1f3, the z-score was -0.266 (inactive).
The same measure for GGGUCACGUGCUGUCUCAUTT against Slc22a20: -1.55 (inactive).
For GGUAUAUAGGGCUGUGGCUTT against Pigs, the z-score was -0.822 (inactive).
CCUGUUACCCUAUAUUUUGTT against Vmn1r82: the z-score is -1.02 (inactive).
Consider GCUCCUACAAAACAUCCGATT against A130079P16Rik, for which the z-score was -2.12 (active).
Regarding GGUUACCUAGAAGUGGACUTT against Igsf6, the z-score was 0.201 (inactive).
The same measure for GGUGCUACUCCAGAUUGACTT against Tbc1d13: 0.63 (inactive); for GGUUGACGAAAUGACUAUATT against Adh4: -0.105 (inactive).
The same measure for GGAAGACCCUAAUCUAGUCTT against Cox5b: 2.1 (active).
Take CCUGUCACAGAUGUAUGUGTT against Rnf149: the z-score was 0.331 (inactive).
The figure for GCACGGAUUAAUGUGAUGATT against Ilk is 0.406 (inactive).
The figure for GGAGAAGAAGAACAGGACATT against Rnf186 is 2.35 (active); for CGGAAAAUCCUGCCUCCCUTT against S100pbp it is -0.36 (inactive).
Consider GGCUGGUACUCCAUUUUAGTT against Neil2, for which the z-score is 0.0451 (inactive).
CGAUCGUAUUCAAUGGAAATT against Rims2: the z-score was -0.998 (inactive).
The same measure for GGCUUUAAUGAAAUUAUGGTT against Asap2: 1.4 (inactive).
On to GGACUGUCCUCCAAUUUGCTT against Nat8f3, for which the z-score is -2.6 (active).
The figure for GGAGCUUCAUCUUUCAAGATT against Uqcrc2 is -0.0657 (inactive).
Take GCAUGUAUAACAGACCCAUTT against Tex47: the z-score was 0.928 (inactive).
With GGACUGUGAGGCCUAUGAATT against Cd72, the z-score is -0.1 (inactive).
With GCAAAGGAGGCUUCUAUUGTT against Olfr380, the z-score was -0.803 (inactive).
On to GGAGCUCUUUGAGUACAUCTT against Ift46, for which the z-score was 2.48 (active).
The same measure for GGUGCUGUAUUUGAUGUUATT against Nudt6: 0.544 (inactive); for GGAAUCCUUUCCUAAAUUGTT against Lin9: 0.745 (inactive).
The figure for GGACACUUUCUCAUAUCAUTT against Abca9 is 2.06 (active).
With GCUCUAAAACUGUGUACUCTT against 4930579K19Rik, the z-score was -0.167 (inactive).
The same measure for CCCAAAAACGUGACAUCUUTT against Inppl1: 0.901 (inactive).
On to GGCUAGAAUGCACAUUUUATT against Tmem65, for which the z-score is -1.26 (inactive).
The same measure for GGAAGAGAAGCUGAACAAGTT against Gja1: 2.53 (active); for GGGAGACUUCGAAUAUUUATT against Uroc1: -0.183 (inactive); for GCUACUCCUUAGAACACGGTT against Spry1: 0.839 (inactive).
The same measure for GGACACUGUACAGAAGCUGTT against Asb18: -2.31 (active); for GCCAUGAUGCAUUAUGUAUTT against Haglr: -0.331 (inactive); for GGCGGAGAGGAAAUCUAUGTT against Mycs: 1.4 (inactive).
The figure for GCUAUAUUGUUAGCACACATT against Hmgn2 is 0.326 (inactive).
For the sequence CCCUAGCGGAAAUUGUCAATT against Nono, the z-score was 0.328 (inactive).
The same measure for CCAUGAAGAACAAGAAAACTT against 1700010D01Rik: 0.239 (inactive).
The figure for GCUAUGCAGAGGAGUAUGCTT against Duoxa1 is 3.03 (active); for GGACCACUUUUUCAGACUCTT against Ralgapa1 it is 0.945 (inactive).
The figure for “CCUUCCACAAAUACUCAGGTT against S100a4” is 0.562 (inactive); for GGAUCAAUGAUACAACUGATT against Il1r1 it is -0.976 (inactive); for GGUGCUAAAGGACAUAGGUTT against Tmem177 it is 3.27 (active).
Turning to GGAGCACUAUGAUGAGUUCTT against U2af1, the z-score is -0.452 (inactive).
CGGCAAGAUGUCUACUAACTT against Wdtc1: the z-score was 0.655 (inactive).
The figure for GGAUUAGCUCUACAGAAGGTT against Olfr1031 is 1.67 (inactive).
The figure for GCCUUAUCCAUAUCGACUATT against Arrdc1 is 0.831 (inactive); for GGAUUUCAAAAACCACGUGTT against Snx1 it is 1.14 (inactive); for GGCAAAUUAGCUAGUAUCATT against Rai2 it is -2.2 (active).
The figure for GGCUUUUGAAGCCAUCAAGTT against Mrpl57 is -1.2 (inactive).
Regarding GGAGGAGCUUAGCCCUUUUTT against Bad, the z-score was 2.28 (active).
The figure for GGAGUUACGUAGAACUACCTT against Adam25 is 0.543 (inactive); for GGGCAUACAUAUAACCUAUTT against Fermt2 it is -0.285 (inactive).
